Screens (PubChem BioAssay)
Shown are actives, neighbours in structure and some others; about 4% of the full set was active somewhere.
Mtb UGM inh: M. tuberculosis UGM enzyme inhibitors, primary screen, biochemical, fluorescence polarization, single point. purified UGM, fluorescence polarization probe displacement. inhibition, % at 10 µM. hit rate 0.06% among 320,000; in the data active = inhibition above about 10%, passing the limit was not always enough
Target sequence (P9WIQ1 whole entry, looked up): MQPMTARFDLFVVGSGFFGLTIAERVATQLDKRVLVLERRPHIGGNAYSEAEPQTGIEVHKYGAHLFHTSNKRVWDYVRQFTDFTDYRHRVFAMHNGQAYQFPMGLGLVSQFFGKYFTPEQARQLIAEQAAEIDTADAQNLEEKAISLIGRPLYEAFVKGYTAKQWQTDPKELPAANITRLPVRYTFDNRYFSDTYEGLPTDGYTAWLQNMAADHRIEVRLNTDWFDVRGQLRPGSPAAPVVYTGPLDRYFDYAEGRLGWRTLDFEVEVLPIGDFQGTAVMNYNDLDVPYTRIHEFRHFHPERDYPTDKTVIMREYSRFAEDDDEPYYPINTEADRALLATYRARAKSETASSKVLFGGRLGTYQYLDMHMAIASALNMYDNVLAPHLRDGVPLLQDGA
GDH-TPI counter-1: GDH-TPI coupling enzyme inhibitors, primary screen, artefact control for M. tuberculosis FBA inhibitor project, biochemical, absorbance, full deck; GDH-TPI coupled enzyme counterscreen, NADH absorbance; inhibition, % at 4.8 µM; hit rate 1.2% among 360,000; in the data active = inhibition above about 30%;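 note: 0% = DMSO wells and 100% = wells lacking the enzyme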
RecA splice inh: Mtb RecA intein splicing inhibitors, primary screen, biochemical, fluorescence, HTS | inhibition, % (test concentration not listed) | hit rate 0.75% among 290,000 | cell-free RecA intein splicing | Protein RecA (Mycobacterium tuberculosis (strain ATCC 25618 / H37Rv)), P9WHJ3; in the data active = inhibition above about 30%;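 note: 0% = vehicle wells and 100% = reference inhibitor control wells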
FBA Mtb inh: Mtb FBA enzyme inhibitors, primary screen, biochemical, fluorescence, strain H37Rv. purified M. tuberculosis FBA, fluorescence read-out. inhibition, % at 1 µM. Fructose-bisphosphate aldolase (Mycobacterium tuberculosis (strain ATCC 25618 / H37Rv)), …. hit rate 2.3% among 360,000;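 note: 0% = vehicle and 100% = reference inhibitor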
Mtb bLac sens: beta-lactam sensitization of Mtb H37Rv, H37Rv; M. tuberculosis H37Rv growth with meropenem, percent inhibition; inhibition, % at 25 µM; hit rate 0.27% among 330,000; call rule not given here;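 note: growth measured after seven days incubation then overnight dye step; 0% = bacteria only wells and 100% = bacteria with antibiotic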
Rv3671c protease: Rv3671c serine protease inhibitors, primary screen, biochemical, fluorescence polarization, M. tuberculosis H37Rv. inhibition, % at 5.96 µM. hit rate 0.048% among 320,000; in the data active = inhibition above about 38%;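 note: extracellular domain of Rv3671c used as enzyme; 0% = enzyme with DMSO and 100% = no enzyme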
Mtb FBA confirm: M. tuberculosis aldolase blockers, biochemical, fluorescence, strain H37Rv, confirmation; shares compounds with FBA Mtb inh; purified M. tuberculosis FBA, fluorescence read-out; inhibition, % at 1 µM; hit rate 78% among 5,600; AID 651616, 2012;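 note: 0% = vehicle wells and 100% = reference inhibitor wells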
GDH-TPI counter-2: GDH-TPI coupling enzyme inhibitors, artefact control for M. tuberculosis FBA inhibitor project, biochemical, fluorescence, high throughput. shares compounds with FBA Mtb inh. hit rate 81% among 5,600. inhibition, % at 1 µM. GDH-TPI coupled enzyme counterscreen; in the data active = inhibition above about 10%
* marks the source's active call; other numbers are inactive results; u = inconclusive; x = not tested or not shown; + = active, no number; ! = repeats disagree. Cut-off read from the data, not from the text of the source, unless noted: active = inhibition above about 27%; inactive = the rest.

SMILES	Mtb UGM inh	GDH-TPI counter-1	RecA splice inh	FBA Mtb inh	Mtb bLac sens	Rv3671c protease	Mtb FBA confirm	GDH-TPI counter-2
COc1ccccc1Oc1nc(-c2ccccc2)cc(C)c1S(C)(=O)=O	x	21	1	64*	3	-3	37*	43*
N#Cc1ccc(-c2ccc(OCC(=O)Nc3cccnc3)cc2)cc1	-1	1	-1	43*	99	x	116*	85*
COc1ccc(NC(=O)c2ccco2)cc1NC(=O)c1ccccc1[N+](=O)[O-]	-1	9	-2	2	-1	3	x	x
CCOC(=O)N1CCC(C(=O)NNC(=O)c2ccc(Cl)cc2Cl)CC1	-1	-1	-1	-1	-5	1	x	x
COc1ccc(C2CC(c3ccccc3Br)=NN2c2ccc(S(N)(=O)=O)cc2)cc1 (configuration not stated)	x	12	x	46*	x	x	154*	77*
Cc1ccc(CN(C)C(=O)c2cc(COc3cccc(C(F)(F)F)c3)on2)o1	0	-1	16	2	u	-13	x	x
COc1cccc(NC(=O)NNC(=O)COc2ccc3ccccc3c2)c1	-1	10	1	37*	-3	4	+	+
Cc1ccc2c(c1)C(c1ccc([N+](=O)[O-])cc1)=NNC(c1ccc(Br)cc1)=N2	1	12	0	4	-5	-1	x	x
O=C(O)CNS(=O)(=O)c1ccc2c3c(cccc13)C(=O)N2	0	16	-103	37*	0	x	+	145*
NC(=O)c1ccsc1NC(=O)CSc1nnc(NC2CC2)s1	-1	-11	x	-1	2	-2	x	x
COc1ccc2oc(C(=O)OCC(=O)N(C)Cc3ccccc3)c(C)c2c1	0	2	3	31*	3	2	158*	168*
CCOC(=O)c1cc2c(=O)n3cccc(C)c3nc2n(Cc2ccco2)c1=NC(=O)c1cccnc1	x	20	x	106*	x	x	31*	35*
CCOP(=O)(c1ccccc1)c1nc(-c2ccccc2Cl)oc1N1CCCCC1 (configuration not stated)	1	16	24	7	-6	5	x	x
COc1cccc(CN2CCC2(C)C(=O)Nc2ccc(C)c(O)c2)c1F (configuration not stated)	x	-3	x	0	x	x	x	x
CN[C@@H](C)C(=O)NC[C@H]1O[C@@H](n2cnc3c(=O)[nH]c(N)nc32)[C@H](O)[C@@H]1O	x	x	x	1	x	x	x	x
C/C(=N/NC(=O)CN1CCN(Cc2ccccc2Cl)CC1)c1ccco1	5	0	1	3	4	11	x	x
Nc1c(-c2ccccc2)nc(Cl)nc1-c1ccccc1	1	12	-85	43*	8	-1	-3	-2
COc1ccc(CNC(=O)CCCC2=NS(=O)(=O)c3ccccc3N2)cc1	1	4	-1	102*	10	-1	132*	139*
CCCCCCCC[n+]1cccc2c3ccccc3ccc21	-2	-3	3	67*	16	3	65*	42*
COc1ccc(-n2c(SCC(=O)NCC3CCCO3)nc3ccccc3c2=O)cc1Cl (configuration not stated)	x	3	x	-4	x	x	x	x
COCCNC(=S)N(CCO)Cc1cc2cc3c(cc2[nH]c1=O)OCO3	0	22	0	31*	-4	4	122*	92*
C/C(=N\Nc1ccc(Cl)c(C(=O)O)c1)c1cccc2ccccc12	4	16	2	-1	1	1	x	x
COc1ccccc1CNC(=O)COc1ccccc1C	-2	8	1	0	0	x	x	x
CCn1c(NCc2cccs2)nc2ccccc21	0	9	9	1	-8	-6	x	x
